Source: PubChem BioAssay
KB-V1 cytotox: kills drug-selected multidrug resistant KB-V1 cells; KB-V1 MDR cells viability, CellTiter-Glo, 72 h; Potency, µM (doses to about 46.1 µM), usual class: cytotoxic; hit rate 3.4% among 400,000; further: potency means the concentration at half of the fitted maximal effect; on the % scale 0 is the no-effect control and ±100 the full control effect; nearly all actives have a fitted effect of over 60% in size
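Following 72 h at 37 degrees C with compound, KB-V1 cell viability was read by CellTiter-Glo luminescence, medium being phenol-red-free DMEM plus 10% FBS; concentration-response parameters came from normalized, curve-fitted qHTS data.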
MCF10A rereplic: DNA re-replication induction in MCF 10a cells; MCF 10A DNA re-replication, Hoechst nuclear intensity, 48 h; Potency, µM (series often up to 46.1 µM), inactives show top-dose activity, positive = re-replication, most hits filed as activators; hit rate 2.9% among 350,000; AID 624296; further: potency means the concentration at half of the fitted maximal effect; % of control where 0% means no effect; nearly all actives have a fitted effect of over 50% in size
KB-3-1 cytotox: kills parental KB-3-1 adenocarcinoma cells; KB-3-1 viability, CellTiter-Glo ATP luminescence, 72 h; Potency, µM (highest dose often 46.1 µM), actives largely listed as cytotoxic; hit rate 1.4% among 400,000; further: potency means the concentration at half of the fitted maximal effect; on the % scale 0 is the no-effect control and ±100 the full control effect; nearly all actives have a fitted effect of over 60% in size
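Here the drug-naive KB-3-1 line serves as comparator for MDR sub-line selectivity; cells received compound titrations, 72 h at 37 °C, then CellTiter-Glo readout.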
IL-1B inflam inh: inhibitors of inflammasome signaling (IL-1 beta secretion); hit rate 4.7% among 360,000; AID 743279; activity change, % at 57.5 µM; THP-1 LPS/ATP IL-1B secretion, AlphaLISA, 16 h; stronger effect = lower value; in the data active means activity change below about -50%; inconclusive means mostly about -30% to -49%; further: on the % scale 0 is the no-effect control and ±100 the full control effect
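THP-1 cells pretreated 1 hr with compounds (up to 57.5 uM final), then stimulated with LPS (250 ng/mL final) plus ATP (1.25 mM final); secreted IL-1B measured by AlphaLISA after 16 hr, decreased signal indicating inhibition.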
SW480 rerep: DNA re-replication induction in SW480 cells | SW480 DNA re-replication, Hoechst DNA content imaging, 48 h | Potency, µM (highest dose often 46.1 µM), inactives show at the highest dose re-replication activation, actives largely listed as activators | hit rate 1.8% among 340,000; further: potency means the concentration at half of the fitted maximal effect; % of control where 0% means no effect; nearly all actives have a fitted effect of over 55% in size
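Hoechst fluorescence of nuclei (405 nm excitation, 500-530 nm emission) measured by plate-scanning imager after 48 hr compound exposure at 37 C; re-replication scored as increased number of nuclei with elevated intensity.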
* hit, by the source's call; i = inactive; ? = inconclusive; · = no result shown. Hits are enriched below; roughly 9.9% of the tested compounds scored in any of these assays. Unless noted, the call rests on the fitted dose curve; in most records, active means well fitted curve in the direction sought with a large enough effect; inconclusive means small, poorly fitted or top-dose-only effect, or another doubt; inactive means no such curve, though single readings can be large; an effect the other way counts as inactive or inconclusive.

SMILES | KB-V1 cytotox | MCF10A rereplic | KB-3-1 cytotox | IL-1B inflam inh | SW480 rerep
CNC(=S)NNC(=O)c1cccn(Cc2ccc(Cl)c(Cl)c2)c1=O | ? | 4% | i | -10 | 1%
CC(=O)Nc1ccc(Nc2nc(-c3sc(NC(C)=O)nc3C)cs2)cc1 | i | ? | ? | -95* | 5%
Cc1ccc(CN2C(=O)C3CCCN3c3ncccc32)cc1 (stereo not drawn) | i | 23µM* | i | 0 | ?
CC1CCCCC1NC(=O)CN1CCN(S(=O)(=O)c2ccc(Br)s2)CC1 (stereo not drawn) | 9.2µM* | 2% | ? | -18 | 1%
COc1ccc(C(=O)CSc2nnc(-c3cccnc3)n2Cc2ccco2)cc1 | i | -2% | i | ? | -3%
Cn1c(-c2ccccc2)c(C(=O)CCl)c2ccccc21 | ? | ? | ? | -118* | ?
S=c1nc[nH]c2c1ncn2C1CCCO1 (stereo not drawn) | ? | ? | 4.1µM* | 4 | -1%
CCOc1ccc(/C=C/[N+](=O)[O-])c2ccccc12 | 18µM* | 2.3µM* | ? | -101* | 6.5µM*
CC(=O)Nc1ccc(CN2CCCC(C(=O)c3ccc(C(F)(F)F)cc3)C2)cc1 (stereo not drawn) | i | -11% | i | -22 | -3%
COc1cccc(NC(=O)Nc2ccc3c(c2)nc(C)n3C)c1 | ? | 1% | i | -12 | 0%
Cc1ccc(C(=O)O)cc1-c1ccc(/C=C2\SC(=O)N(CC(=O)Nc3ccccc3)C2=O)o1 | i | 23µM* | i | 0 | -26%
O=C(c1cc(-c2ccc(O)cc2)on1)N1CCN(c2ccccc2)CC1 | ? | 13% | ? | -54* | -10%
Cc1oc2c(c1C(=O)Nc1ccc(Cl)cc1F)C1=NCCN1C=N2 | i | · | i | · | ·
COc1ccc(-c2cc(C(=O)N3CCCCCC3)no2)cc1OC | ? | -3% | i | -1 | -16%
COc1ccc(S(=O)(=O)NCCc2sc(-c3ccccc3)nc2C)cc1OC | ? | · | i | · | ·
Cc1ccc(C)c(S(=O)(=O)N2CCCC2CNC(=O)C(=O)NCc2ccco2)c1 (stereo not drawn) | i | 3% | i | -6 | 0%
OC(CNCc1ccncc1)c1ccccc1 (stereo not drawn) | i | -2% | i | 5 | -6%
Oc1ccccc1Nc1nc(NCc2ccco2)c2ccccc2n1 | i | ? | i | -63* | 0%
O=C1CSc2cc(Cl)ccc2N1 | ? | 0% | i | 28 | -7%
COc1ccc(O[C@@H]2O[C@H](COC(C)=O)[C@@H](OC(C)=O)[C@H](OC(C)=O)[C@H]2NC(C)=O)cc1 | i | 2% | i | 13 | -10%
CCOC(=O)c1c(C)nc2sc(C(N)=O)c(N)c2c1-c1ccc(OC)cc1 | ? | 9% | i | -3 | 2%
O=C(c1ccc(-c2ccccc2)cc1)C1CCCN(C(=O)c2ccncc2)C1 (stereo not drawn) | i | -15% | i | -14 | 83%
O=C(NCc1cccc(F)c1)c1ccccc1NC(=O)c1nsc2ccccc12 | i | · | i | · | ·
CC(=O)Nc1nnc(SCC(=O)N2CCCc3ccccc32)s1 | i | 1.8µM* | i | 16 | -11%
CCOC(=O)c1ccc(NC(=O)CC2C(=O)N(c3ccccc3)C(=O)N2Cc2ccc(C)cc2)cc1 (stereo not drawn) | i | · | i | · | ·
SMILES | KB-V1 cytotox | MCF10A rereplic | KB-3-1 cytotox | IL-1B inflam inh | SW480 rerep
Cc1ccc2cc(CN(CCN(C)C)C(=S)Nc3ccccc3)c(=O)[nH]c2c1C | i | -1% | ? | -85* | ?
O=C(NCc1nc(-c2ccc(C(F)(F)F)cc2)no1)Nc1cc(Cl)cc(Cl)c1 | ? | ? | ? | -94* | ?
O=C(c1ccc(Cl)c(Cl)c1)N1CCC(=O)N(C(COCc2ccc(Cl)cc2)Cc2ccccc2)CC1 (stereo not drawn) | ? | ? | ? | -73* | ?
Cn1cccc1C(=O)NC(=O)COC(=O)c1ccc(S(C)(=O)=O)c([N+](=O)[O-])c1 | ? | 5.8µM* | ? | -95* | 16µM*
O=C(NNc1c([N+](=O)[O-])cc(C(F)(F)F)cc1[N+](=O)[O-])c1ccco1 | i | -2% | i | 0 | -10%
CC(C)Oc1ccc(CC2CCC(=O)N(C)C2=O)cc1 (stereo not drawn) | i | 0% | i | 12 | -2%
Cc1cc(C)c(S(=O)(=O)NCCSCc2ccco2)c(C)c1 | i | -6% | i | -2 | 13%
Cc1cc2ccc(C)c(C)c2nc1SCC(=O)c1cccs1 | 15µM* | ? | ? | 33 | 16%
Cc1cc(C(=O)Nc2ccc(Cl)cc2)c2ccccc2n1 | i | -7% | i | 1 | -4%
CCC(C)NC(=O)CCc1nnc2ccc(N3CCC(C)CC3)nn12 (stereo not drawn) | i | 6% | i | -8 | 5%
O[C@@H]1CN(Cc2ccc(-n3cccn3)cc2)CC[C@H]1N1CCN(c2ccccc2F)CC1 | i | ? | ? | -62* | ?
CCc1ccccc1NC(=O)c1cnn(-c2ccccc2)c1C | i | 8% | i | -93* | 0%
Nc1c(C(=O)N/N=C/c2ccc(F)cc2)oc2nc(-c3ccccc3)cc(-c3ccco3)c12 | i | 21µM* | i | · | 355%
CCOC(=O)c1cnc(-n2nc(C)cc2C)nc1NCCc1ccccc1 | 0.73µM* | ? | i | 18 | 14%
COc1ccc(C(=O)OCC(=O)NC(=O)NC2CCCC2)c(O)c1 | i | -1% | i | -5 | -3%
COc1cc([N+](=O)[O-])ccc1-c1ccc(/C=N\n2cnnc2)o1 | i | -5% | i | -13 | 3%
CSc1nc(N2CCOCC2)c2c(c1C#N)CC(C)(C)OC2 | 9.2µM* | 4% | ? | 23 | -8%
COc1ccccc1NC(=O)c1sc2nc3c(c(C(F)(F)F)c2c1N)CN(C(C)=O)CC3 | i | · | i | · | ·
COc1ccc(/C=N/NC(=O)CCn2cnc3ccccc32)cc1 | i | -1% | i | · | ?
COc1ccccc1N1CCN(C(=O)c2cc(-c3ccc4c(c3)OCO4)on2)CC1 | 16µM* | 2% | i | 23 | 0%
Cc1cc(C)c2[nH]c(=O)c(C(c3nnnn3CC3CCCO3)N3CCCC(C)C3)cc2c1 (stereo not drawn) | i | 1% | i | ? | 9%
O=C(NC(=S)Nc1ccc(S(=O)(=O)N2CCCCC2)cc1)c1cccs1 | 3.3µM* | 7% | ? | 0 | 13%
CCC(=O)Nc1sc2c(c1C#N)CCC2 | i | -3% | i | 24 | -3%
CC(Nc1cc(C)cc(C)c1)=[N+](C)CCNS(=O)(=O)c1ccc(Cl)cc1 | i | 1% | i | -79* | -1%
CCCCn1c(=O)n(-c2cc(OC)ccc2OC)c(=O)c2c3c(sc21)CN(C(C)=O)CC3 | ? | · | i | · | ·
CCN(CC)C(=O)Oc1ccc2oc(=O)cc(-c3cc4cccc(OC)c4o3)c2c1 | ? | ? | i | -65* | -3%
